High-throughput results deposited in PubChem BioAssay by National Center for Advancing Translational Sciences (NCATS).
This is a sample that favours compounds with a hit; in the whole collection about 18% have one here.
TGFb SMAD3 inh: blocks TGF-b signaling; HepG2 CAGA-GFP TGF-b/SMAD3 reporter, GFP fluorescence, 18 h; TGF-beta stimulated, 500 pg/mL final; 410,000 tested, 1.2% active; AID 588855; Potency, µM (doses to about 46.1 µM), without a hit: at the top dose activity, negative = inhibition, most hits filed as inhibitors; note: potency is the fitted concentration of half-maximal effect; % is set by controls: 0 for no effect and ±100 for the full control effect; nearly all actives have a fitted effect of over 65% in size
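First, reporter cells (HEPG2 CAGA-GFP) rested 2 h at 37 degrees C. Next, compounds were pinned in and TGF-beta added to 500 pg/mL final. After 18 h, GFP was imaged per cell and summed per well.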
TDP1 cell noCPT: qHTS for Inhibitors of human tyrosyl-DNA phosphodiesterase 1 (TDP1): qHTS in cells in absence of CPT. Potency, µM (doses to about 46.2 µM), for the others: top-dose activity change, negative = growth inhibition, usual class: inhibitors. AID 686978, 2013. 420,000 tested, 15% active. DT40 Tdp1-/- hTDP1 cells, no CPT, ATP luminescence, 48 h; note: potency is the fitted concentration of half-maximal effect; % is set by controls: 0 for no effect and ±100 for the full control effect; nearly all actives have a fitted effect of over 55% in size
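Readout: luminescence from CellTiter-Glo after 30 min in the dark at RT. Cells: DT40 Tdp1-/- with stable hTDP1, 400/well. Exposure: compounds alone, ≥48 hr, 37 °C.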
HepG2 viability: HepG2 cytotoxicity, counter-screen for TGF-b inhibitors. HepG2 CAGA-GFP viability, ATP luminescence, 18 h. Potency, µM (doses to about 46.1 µM), without a hit: at the highest dose activity change, negative = cytotoxicity, hits mostly cytotoxic. 410,000 tested, 0.76% active. AID 588856; note: potency is the fitted concentration of half-maximal effect
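CellTiter-Glo luminescence gave cytotoxicity after 18 hours at 37 degrees C. The cells were HepG2 CAGA-GFP in 1% FBS DMEM, stimulated with 500 pg/mL TGF-beta after compound addition. %Activity was normalised to no-cell wells (complete cell-killing) and DMSO (no toxicity), and curves were fitted and classified.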
TDP1 cell CPT: growth inhibition of DT40 Tdp1-/-;hTDP1 cells with camptothecin (screen for TDP1 inhibitors); chicken DT40 Tdp1-/-;hTDP1 cells + 20 nM CPT, ATP luminescence, 48 h; Potency, µM (series often up to 46.2 µM), inactives show at the top dose activity change, negative = growth inhibition, hits mostly inhibitors; 420,000 tested, 12% active; AID 686979; note: potency is the fitted concentration of half-maximal effect; % is set by controls: 0 for no effect and ±100 for the full control effect; nearly all actives have a fitted effect of over 55% in size
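Chicken DT40 Tdp1-/- cells complemented with human TDP1, 400 cells/well, exposed to compounds plus 20 nM camptothecin for at least 48 h at 37 C; viability read as ATP content by CellTiter-Glo luminescence.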
IL-1B inflam inh: inflammasome signaling inhibition, IL-1 beta readout. activity change, % at 57.5 µM. 360,000 tested, 4.7% active. THP-1 LPS/ATP IL-1B secretion, AlphaLISA, 16 h; active compounds read low; in the data active = activity change below about -50%; inconclusive = mostly about -30% to -49%; note: % is set by controls: 0 for no effect and ±100 for the full control effect
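THP-1 cells pretreated 1 hr with compounds (up to 57.5 uM final), then stimulated with LPS (250 ng/mL final) plus ATP (1.25 mM final); secreted IL-1B measured by AlphaLISA after 16 hr, decreased signal indicating inhibition.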
TDP1 inh: TDP1 (human) enzyme inhibition; Q9NUW8; recombinant TDP1, AlphaScreen DNA substrate cleavage; Potency, µM (top dose mostly 130 µM), for the others: at the highest dose activity change, negative = inhibition, hits mostly inhibitors; 350,000 tested, 0.28% active; note: potency is the fitted concentration of half-maximal effect; % is set by controls: 0 for no effect and ±100 for the full control effect; nearly all actives have a fitted effect of over 40% in size
Target sequence (Q9NUW8 whole entry, looked up): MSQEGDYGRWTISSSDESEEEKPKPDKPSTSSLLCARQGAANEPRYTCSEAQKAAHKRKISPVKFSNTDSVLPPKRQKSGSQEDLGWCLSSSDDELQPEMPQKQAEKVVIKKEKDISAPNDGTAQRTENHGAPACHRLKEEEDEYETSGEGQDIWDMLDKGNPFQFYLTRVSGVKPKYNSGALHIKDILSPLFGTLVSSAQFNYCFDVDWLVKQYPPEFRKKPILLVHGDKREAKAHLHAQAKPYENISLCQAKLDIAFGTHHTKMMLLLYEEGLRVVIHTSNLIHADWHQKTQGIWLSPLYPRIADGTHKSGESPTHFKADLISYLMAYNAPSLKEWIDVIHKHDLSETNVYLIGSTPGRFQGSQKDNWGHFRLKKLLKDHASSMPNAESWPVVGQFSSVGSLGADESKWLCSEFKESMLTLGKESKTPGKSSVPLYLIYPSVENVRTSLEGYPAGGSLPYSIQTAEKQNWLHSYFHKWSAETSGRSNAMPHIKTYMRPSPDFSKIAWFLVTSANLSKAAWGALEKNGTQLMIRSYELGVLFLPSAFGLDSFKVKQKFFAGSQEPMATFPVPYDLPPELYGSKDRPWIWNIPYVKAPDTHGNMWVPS
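Enzyme-compound mixtures sat 15 min at room temperature, followed by a 5 min reaction with 15 nM final substrate and 10 min with AlphaScreen beads. Recombinant human Tdp1 was used at 1 nM final.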
Active calls of the source: *; ? = inconclusive; . = not tested or not shown; [ ] = dose if it differs, or a comment. Unless noted, calls come from the whole dose curve; as a rule, active = well fitted curve in the direction sought with a large enough effect; inconclusive = small, poorly fitted or top-dose-only effect, or another doubt; inactive = no such curve, though single readings can be large; an effect the other way counts as inactive or inconclusive.

SMILES	TGFb SMAD3 inh	TDP1 cell noCPT	HepG2 viability	TDP1 cell CPT	IL-1B inflam inh	TDP1 inh
COc1cccc(C(C)(O)c2nc(-c3ccc(OC)nc3)cs2)c1 (configuration not stated)	-3%	?	0%	?	10	.
COc1cccc2c1CCC1=CC(=O)CC[C@@]12C	.	-3%	.	-16%	.	-4%[56.1 µM]
COc1ccc(NC(=O)COC(=O)Cc2coc3cc(OC)ccc23)c(OC)c1	34%	3%	-32%	4%	9	0%
Cc1ccc([C@H]2C[C@H](O)[C@@H](n3cc(C4CC4)nn3)CN2Cc2cccs2)cc1	?	12µM*	-112%	9.2µM*	-25	.
O=C(/C=C/c1ccccc1)c1ccc(O)cc1O	.	16µM*	.	?	.	18%[56.1 µM]
Cc1ccc(C)c(S(=O)(=O)N2CCN(C(=O)CCNS(=O)(=O)c3ccc(C)c(C)c3)CC2)c1	-26%	18µM*	-8%	?	-5	1%
CCCn1c(=O)c2sccc2n2c(CCCC(=O)NCc3ccco3)nnc12	-17%	-11%	-2%	-28%	3	.
CN1C(=O)C2(Oc3ccccc3C3CC(c4ccccc4)=NN32)c2ccccc21 (configuration not stated)	?	?	-41%	23µM*	-14	3%
COc1ccc(CCC(C)NCC2CCCCC2)cc1 (configuration not stated)	-2%	18µM*	-28%	?	-18	0%
CCn1c(=O)c2sccc2n2c(CCC(=O)NCc3ccc(Cl)cc3)nnc12	-18%	21µM*	6%	?	.	1%
Cc1ccc(C2=NN=C(NC(=O)CSc3nnc4c5ccccc5n(C)c4n3)SC2)cc1	-17%	9.2µM*	-1%	10µM*	0	3%
CS(=O)(=O)c1ccc(C(=O)OCC(=O)Nc2cc(C(F)(F)F)ccc2Cl)cc1[N+](=O)[O-]	8.9µM*	?	-90%	11µM*	.	1%
Cn1c(Cn2c(=O)sc3ccccc32)nnc1SCC(=O)NC1CCCCC1	14%	-10%	-8%	9%	-11	3%
CCc1ccc(NC(=O)C2CCN(c3nn4c(=O)cc(C)nc4s3)CC2)cc1	?	?	-1%	?	.	-3%
O=S(=O)(c1ccccc1)N1N=C(c2cccs2)CC1c1ccc(Br)cc1 (configuration not stated)	8%	15µM*	4%	23µM*	0	2%
OCC1(Cc2ccc(Cl)cc2)CCN(Cc2ccc(F)c(F)c2)CC1	-11%	?	-23%	?	?	.
CCOC(=O)c1ccc(P(=O)(c2ccccc2)c2ccccc2)cc1	-26%	23µM*	3%	?	-8	.
CCCc1nc2ccccc2c(=O)n1/N=C/c1ccc(O)cc1O	-3%	-21%	-2%	?	0	5%
CN(c1ccccc1)S(=O)(=O)c1ccc(Cl)c(C(=O)Nc2nc3ccccc3[nH]2)c1	0%	15µM*	5%	15µM*	?	9%
COc1ccc(C2C=C3CNS(=O)(=O)C3CC2OC(=O)c2ccc(C(F)(F)F)cc2)cc1 (configuration not stated)	14µM*	.	-88%	.	.	15%
CC1CN(C)CCC1OC(=O)c1ccccc1 (configuration not stated)	7%	19%	-16%	1%	-12	.
CCOC(=O)c1ccsc1NC(=O)CCS(=O)(=O)c1ccccc1	-19%	?	-45%	?	-82*	2%[56.1 µM]
COCCNc1nc(Nc2ccc(C)cc2C)c2sccc2n1	?	1.5µM*	-19%	1.8µM*	18	.
O=C1NC[C@H](CCCCN2CCN(CCC3CCCCC3)C(=O)C2=O)N(CCc2ccc(O)cc2)C1=O	.	-4%	.	-20%	0	.
CC1CCCC(C)N1NC(=O)c1cccc(S(=O)(=O)N2CCc3ccccc32)c1 (configuration not stated)	-20%	?	-31%	-29%	-3	-3%
SMILES	TGFb SMAD3 inh	TDP1 cell noCPT	HepG2 viability	TDP1 cell CPT	IL-1B inflam inh	TDP1 inh
O=C(N/N=C/c1cccnc1)c1ccc([N+](=O)[O-])cc1	-16%	-11%	-3%	-5%	3	0%
COc1cc(C(=O)Nc2cccc3ncccc23)cc(OC)c1OC	21%	0%	6%	-8%	18	-11%
COc1cc(SC)ccc1C(=O)Nc1ccc(S(=O)(=O)Nc2nccc(C)n2)cc1	25%	?	8%	23µM*	.	5%
O=C1CSC2(C(=O)N(Cc3ccccc3)c3ccccc32)N1c1ccc(Cl)cc1 (configuration not stated)	-5%	21µM*	-1%	16µM*	.	5%
COc1ccc(C2CC(=O)N(CC(=O)Nc3ccc(C(F)(F)F)cc3)c3ccccc3S2)cc1 (configuration not stated)	16%	.	8%	.	.	2%
CCOC(=O)c1[nH]c(C)c(C(=O)OCc2ccccc2F)c1C	?	9.2µM*	-22%	6.5µM*	19	9%
CC(=O)Nc1cc(-c2cccnc2)cn2c(-c3ccc(F)cc3)cnc12	-19%	23µM*	-19%	?	7	.
Cc1ccccc1C(=O)Nc1cccc(N)c1	0%	1%	3%	2%	-15	4%
O=C(c1ccccc1F)N1CCN(c2cnn(-c3cccc(Cl)c3)c(=O)c2Cl)CC1	2%	21µM*	-14%	?	-28	-3%
N#Cc1nc(Nc2ccc(-c3ccccc3)cc2)nc(NC2CCCC2)n1	.	.	.	.	.	1%
Cc1ccnc2c1ccc1c(C)ccnc12	4.5µM*	2.6µM*	16µM*	0.92µM*	?	1%
Cc1ccc(NC(=O)C2CCN(S(=O)(=O)c3ccc4c(c3)CC(C)N4C(=O)C3CCC3)CC2)nc1 (configuration not stated)	?	?	-83%	16µM*	-81*	5%
O=C(NC1CCN(Cc2ccc(F)cc2)CC1)c1ccccc1	?	-27%	3%	-4%	2	.
COc1ccccc1-c1nccc(N2CCN(C)CC2)n1	.	-8%	.	-3%	.	.
Cc1ccc(C)c(N2CCN(S(=O)(=O)c3ccc(-c4cnc(C5CC5)o4)cc3)CC2)c1	?	9.2µM*	-11%	15µM*	.	-1%
O=[N+]([O-])c1ccc(S(=O)(=O)CC2CSc3nc4ccccc4n32)cc1 (configuration not stated)	-13%	12µM*	-7%	13µM*	57	0%
CCCc1cc(=O)oc2cc(C)cc(OCC(=O)NCc3ccncc3)c12	-13%	3%	5%	-20%	3	5%
